Measured values reported in PubChem BioAssay (NCI).
Compounds without any hit were thinned out: in the full panel of roughly 83,000, 20% have a hit.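 Single-dose data. Exposure time 48 hours. Values below 10 considered active.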 A number with no mark means an inactive call. Active and inactive are the calls of the source.

The molecules below were run on MDA-MB-468 breast (assay: NCI-60 one-dose screen, 48 h (100 = growth as untreated, 0 = no growth, -100 = all killed)). Conditions: 10 µM unless noted.

Row | SMILES | growth
1 | O=C(O)c1ccc(NC(=O)c2ccc(Nc3ccnc(C(F)(F)F)c3)cc2)cc1 | 99.8%
2 | Cc1ccc2c(N/N=C\c3ccco3)cc(C)nc2n1 | 70.2%
3 | C=C(CN1CC=CCC1)[C@@H]1CC[C@]2(CO)CC[C@]3(C)[C@H](CC[C@@H]4[C@@]5(C)CC[C@H](O)C(C)(C)[C@@H]5CC[C@]43C)[C@@H]12 | 89.2%
4 | NNC(=O)CSc1nc2scc(-c3ccccc3)c2c(=O)n1-c1ccccc1 | 102%
5 | O=C(Nc1cccc(F)c1)Nc1cccc(Cl)c1 | 90%
6 | CC(=O)c1cccs1 | 105%
7 | CC1=C(SCC(=O)OCCCCCC(C)C)C(=O)c2ccccc2C1=O | 65.5%
8 | CCN(CC)c1ccc(N=C2C=CC(=O)C=C2NC(C)=O)cc1 | 98.7%
9 | COc1ccc(/C=C\c2cc(OC)c(OC)c(OC)c2)cc1OC(=O)c1cccc(Cn2cc(CCOC(=O)[C@H](N)Cc3cn(C)c4ccccc34)nn2)c1 | 13.9%
10 | COc1cc(/C=C/C(=O)N2CCN(C(=O)c3cc(OC)c(OC)c(OC)c3)CC2)ccc1OCCCOc1cc2c(cc1OC)C(=O)N1CCC[C@H]1C=N2 | -34.6% (active)
11 | COC(=O)[C@]12CC[C@@H](C)[C@H](C)[C@@H]1C1=CC[C@@H]3[C@@](C)(CC#N)C4=C(C[C@@]3(C)[C@]1(C)CC2)OC[C@]4(C)C=O | -83% (active)
12 | COc1ccc(C2C(C#N)=C(/N=C/c3ccc(Cl)cc3)Oc3c2sc2c(C)cccc32)cc1 (stereo not given) | 21.4%
13 | COc1ccc(-c2cc(C(=O)Nc3nc4cc(C)c(C)cc4s3)nc3cc(-c4ccccc4)nn23)cc1OC | 109%
14 | COc1cc2ncnc(Nc3ccc(F)c(Cl)c3)c2cc1NC(=O)/C=C/CN1CCCCC1 | -82.2% (active)
15 | CCOC(=O)n1cc(-c2nonc2-c2cn(C)c3ncccc23)c2ccccc21 | -8.56% (active)
16 | O=C(O)c1ccc(S(=O)(=O)O)cc1 | 103%
17 | CN(C)C(=O)Oc1cccc([N+](C)(C)C)c1 | 102%
18 | O=S(=O)(O)CCI | 91.8%
19 | CCOC(=O)c1c(Nc2ccccc2)nn2c(-c3ccc(OC)cc3)ccnc12 | 91.1%
20 | NC(=O)SCC(=O)Nc1ccccc1-c1ccccc1 | 99.9%

Row | SMILES | growth
21 | O=C1COCCN1c1ccc(NCc2cn(Cc3ccccc3)c3ccccc23)cc1 | -76% (active)
22 | C#CCn1cnc2c(Nc3cccc(NC(=O)CCl)c3)ncnc21 | 23.5%
23 | Cn1cc(-c2[nH]c3cc(NC(=O)[C@H](N)C4CCCCC4)cc4c3c2C=NNC4=O)cn1 | -83.3% (active)
24 | CNC(=O)c1cc(Oc2ccc3c(c2)sc2nc(-c4ccc(OC)cc4)cn23)ccn1 | 16.8%
25 | CC1CCN(C(=O)CCCl)c2ccccc21 (stereo not given) | 108%
26 | CCN(CC)CCOC(=O)N1c2ccccc2Sc2ccccc21 | 96.3%
27 | CCN(CC)c1ccc(/C=N/NC(=O)c2ccc(NS(C)(=O)=O)cc2)cc1 | 20.2%
28 | CC(=O)OC[C@H](O)[C@@]1(O)CC[C@H]2[C@@H]3CCC4=CC(=O)CC[C@]4(C)[C@H]3[C@@H](O)C[C@@]21C | 112%
29 | CC/C=C\C[C@H](F)C/C=C1/C(=O)C=C[C@@H]1C/C=C\CCCC(=O)OC | 17.9%
30 | N#Cc1ccc2nc[nH]c2c1 | 87.6%
31 | C=C(C)[C@@H]1CC[C@]2(C(N)=O)CC[C@]3(C)[C@H](CC[C@@H]4[C@@]5(C)C/C(=C/c6cccnc6)C(=O)C(C)(C)[C@@H]5CC[C@]43C)[C@@H]12 | 14.5% [100 µM]
32 | CN1CCN(CCCOc2ccc3ncnc(Nc4ccc(Oc5cccc(C(F)(F)F)c5)c(Cl)c4)c3c2)CC1 | -24.2% (active)
33 | COc1ccccc1N1CCN(C(CNS(=O)(=O)c2ccc(Cl)cc2)c2cccnc2)CC1 (stereo not given) | 98.8%
34 | N/C(=N\c1nc2ccccc2s1)NC(=O)Nc1ccccc1Cl | 16.6%
35 | COc1cc2ncnc(Nc3ccc(F)c(Cl)c3)c2cc1OCC(=O)N1CCOCC1 | -15.9% (active)
36 | O=C(CNC(=O)c1cccc2ccccc12)Nc1ccccc1Cc1ccccc1 | 13.7% [5 µM]
37 | N#C/C(=C\c1cccc2cnccc12)n1nnc2cccc(F)c21 | 31.9%
38 | C/C(=C(/c1ccc(Cl)cc1)c1ccc(OCCN)cc1)c1ccc(C)cc1 | 108%
39 | CCc1cccc(C)c1NC(=O)c1sc2nc3c(cc2c1N)CCCCC3 | 10.8%
40 | COc1cc(-c2nn(C(C)(C)C)cc2-c2ccnc(NCCCNS(=O)(=O)c3cccc(F)c3)n2)ccc1Cl | 77.8%
